For 61 compounds, inhibition results are on record in PubChem BioAssay AID463190 (Sanford-Burnham Center for Chemical Genomics, 2010).

About 7,300 (2.2%) of roughly 330,000 compounds were called active.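 The calls were made as follows: active = inhibition of at least 40%; inactive = the rest.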 What follows is part of a selection rich in actives, with near analogues and random picks from the rest.

A short description of this assay: growth inhibition of tim10-1 ts yeast – luminescence, uHTS, primary screen (AID 463190).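 Also: mutant grown at 25 °C; 0% = DMSO wells with yeast and 100% = wells holding no yeast.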 As to conditions: S. cerevisiae tim10-1 ts strain growth, BacTiter-Glo, 24 h; at 20 µM; stronger effect = higher value.
As a reminder, the inhibition is the drop in the measured response relative to a control, in per cent. Consider `CCCN=C1N(C)C[C@@H]2[C@@H]3C(=O)N(Cc4ccccc4)C(=O)[C@@H]3[C@](C)(C(=O)OC)N12`, for which the inhibition is 0.857% (inactive). With `COc1ccc2nc(NC(=O)NC3CCCCC3)sc2c1`, the inhibition was 21.2% (inactive).

Consider `Cn1c(SCC(=O)Nc2ccc(N3CCOCC3)cc2)nnc1C(F)(F)F`, for which the inhibition is -4.28% (inactive). Next, `Cn1c(-c2ccco2)nc2cc3ccccc3cc21`: 33.2% (inactive); `CC(C)c1cc(C(N)=O)c(NC(=O)c2cccc(COc3ccc(Br)cc3)c2)s1`: 40.9% (active). Next, `CN(CC(=O)Nc1cccc(F)c1)C(=O)C1CSC2(C)CCC(=O)N12` (stereo unspecified): 2.74% (inactive); `C/C(=N\Nc1nc(N2CCOCC2)nc(N2CCOCC2)n1)c1ccc([N+](=O)[O-])cc1`: 14% (inactive).

Take `CSC1=N/C(=C\C=C\c2cccs2)C(=O)S1`: the inhibition is 47.1% (active). In the case of `O=C1NC[C@@H](c2ccccc2)OC(=O)[C@H](Cc2ccc(F)cc2)CC/C=C/C[C@H]1CC(=O)N(CCO)Cc1ccccc1` it was 3% (inactive); in that of `N#Cc1ccccc1Sc1ccccc1C(=O)OCC(=O)NC1CCCCC1`, 1.29% (inactive). For the compound `COc1cc(/C=C/C2=CC(C)(C)NC(=S)N2)cc(OC)c1OC`, the inhibition was 16.4% (inactive). In the case of `Cc1ccc(C(=O)NC23CC4CC(CC(C4)C2)C3)c(Cl)c1` it was -11.9% (inactive); in that of `COc1ccccc1Nc1nc(N)nc(CSC(=S)N2CCOCC2)n1`, 23.3% (inactive); in that of `CCOC(=O)c1sc(N)c(C#N)c1COC(=O)C1=COCCO1`, 9.07% (inactive). Next, `Cn1c(-c2sccc2OCc2cccc(C(F)(F)F)c2)n[nH]c1=S`: 43.5% (active). As for `O=C1C2(c3ccccc3)CN(CCCO)CC1(c1ccccc1)CN(CCCO)C2`, the inhibition is 13.9% (inactive). As for `C=CCn1c(SCC(=O)NC)nnc1C12CC3CC(CC(C3)C1)C2`, the inhibition is 11.2% (inactive). Next, `COc1ccc(S(=O)(=O)NCc2cccnc2)cc1NC(=O)c1ccc(C)cc1`: 8.35% (inactive); `C(=N\N1CCN(c2ccccn2)CC1)/C1=C(N2CCOCC2)C(=C/c2ccccc2)/CC1`: 34.3% (inactive); `COc1ccc(/C(=N\O)c2nccc3cc(OC)c(OC)cc23)cc1OC`: 17.4% (inactive). In the case of `O=C(Nc1cccc(F)c1)c1coc(=O)c(Br)c1` it was 18.9% (inactive); in that of `Cc1ccccc1OCC(=O)Nc1ccc(N2CCN(C(=O)C(C)C)CC2)c(Cl)c1`, 63.3% (active).

In the case of `Cc1ccoc1C(=O)Nc1cccc(Oc2ccccc2)c1`, the inhibition is 49.3% (active). On to `Cc1nn(-c2ccccc2)c2c1C(c1ccc(F)cc1)C(C#N)=C(N)O2` (stereo unspecified), for which the inhibition is 24% (inactive). In the case of `C/C(=N\NC(=O)c1cc2c(s1)CCC(C)C2)c1cccnc1` (stereo unspecified) it was 39.6% (inactive). In the case of `CC(C)c1ccc(S(=O)(=O)NC2CCCC2)cc1` it was 19% (inactive). Next, `Cc1nc(-c2ccc([N+](=O)[O-])cc2)c(-c2ccccc2)o1`: 14.6% (inactive).

In the case of `O=C(NNC(=S)NC(=O)c1cn(-c2ccccc2)nc1-c1ccccc1)c1ccncc1`, the inhibition was 13.6% (inactive). Consider `O=C(O)c1n[nH]nc1-c1ccccc1`, for which the inhibition was -4.76% (inactive). On to `CC(=O)c1cc(CN2CCC(n3nccc3NC(=O)c3ccccc3Cl)CC2)cs1`, for which the inhibition was -3.89% (inactive).

Regarding `COc1cc(Cl)c(C)cc1NC(=O)CSc1nnc(-c2cccnc2)n1Cc1ccco1`, the inhibition is 22.4% (inactive). Next, `CCC1(CC)Cc2ccccc2-c2nc3ccccc3c(=O)n21`: 16.4% (inactive).

For the compound `CCOC(=O)CN1CC23C=CC(O2)C(C(=O)Nc2ccc(F)cc2)C3C1=O` (stereo unspecified), the inhibition is 3.99% (inactive).

For `Cc1ccc(-c2cn3cc(C)ccc3n2)cc1`, the inhibition is 51.8% (active). In the case of `S=c1[nH]nc(COc2ccccc2)n1-c1ccccc1` it was 21.4% (inactive); in that of `Clc1ccc(Cl)c(Oc2ccc(Oc3nc(Cl)ccc3Cl)cc2)n1`, 9.8% (inactive). Next, `CCOC(=O)C1=C(C)NC(=O)N(C(C)=O)C1c1ccc(Cl)cc1` (stereo unspecified): 26.5% (inactive); `CN(NC(=O)c1ccccc1F)c1nc(C(F)(F)F)nc2ccccc12`: 6.21% (inactive); `COc1ccc(NC(=O)C2COc3ccccc3O2)cc1` (stereo unspecified): 21.5% (inactive). In the case of `Cn1cnc(S(=O)(=O)Nc2ccc3c(c2)OCCO3)c1` it was -19.7% (inactive); in that of `Cc1ccc(S(=O)(=O)NCC(=O)NNC(=O)c2ccc(Br)cc2)cc1C`, 6.99% (inactive); in that of `C/C(=N\NC(=O)CNc1cccc2ccccc12)c1ccc(Br)s1`, 41.9% (active).

In the case of `CN(C(=O)CC(NC(=O)c1ccccc1)(c1ccccc1)c1ccccc1)c1ccccc1`, the inhibition is 41.7% (active). Next, `Cc1cc(N2C(=O)c3ccc(C(=O)NCc4ccccc4)cc3C2=O)no1`: 11.1% (inactive); `O=C(CCNC(=O)c1ccc(Br)cc1)NCCCc1ccccc1`: 7.38% (inactive); `CCC(=O)N1CCc2cc(S(=O)(=O)CCC(=O)N3CCN(c4ccccc4F)CC3)ccc21`: 22% (inactive). As to `Cc1cc(C)cc(NC(=S)NCc2ccc(F)cc2)c1`, the inhibition was 23.8% (inactive). With `Cc1cccc(N=Nc2c(C)[nH]n(-c3ccccc3)c2=O)c1`, the inhibition was 20.1% (inactive).

`Cc1cc(Br)ccc1SCC(=O)OCC(=O)NCc1ccc2c(c1)OCO2`: the inhibition is 28% (inactive). In the case of `O=[N+]([O-])c1ccc(C=Nc2ccc(Cl)cc2Cl)s1` it was 77.7% (active); in that of `COc1ccc(CN(C)C(C)C(=O)NC2CCCc3ccccc32)cc1` (stereo unspecified), 23.2% (inactive); in that of `FC(F)(F)c1nnc2c3ccccc3c(Cl)nn12`, 17.8% (inactive).

As to `O=C(c1cc2cc(F)ccc2[nH]1)N1CCN(c2ccc(F)cc2)CC1`, the inhibition is -10.5% (inactive). Next, `Cc1ccc2c(c1)c1ncn(CCC3=CCCCC3)c(=O)c1n2C`: 22.5% (inactive). In the case of `O=C(N/N=C/c1ccc([N+](=O)[O-])cc1)C(=O)N1CCCC1` it was 17.3% (inactive); in that of `O=C(Nc1ccccc1)c1ccc2c(c1)OCCCO2`, 5.55% (inactive); in that of `C/C(N)=C(/C#N)C(=O)COC(=O)c1cc(-c2ccc(C)cc2)nc2ccccc12`, 11.4% (inactive). Next, `Cc1ccc(-c2csc(-c3c[nH]c4ccccc34)n2)cc1`: 60.4% (active); `CN(CC(=O)NCCc1ccc(S(N)(=O)=O)cc1)CC(=O)Nc1ccc(F)c(F)c1F`: 0.849% (inactive).

For the compound `Cc1ccc2c(N)c(C(=O)c3ccccc3)sc2n1`, the inhibition was 41.9% (active). As for `COc1ccc(C2CC(c3ccc(C)cc3)Nc3ncnn32)cc1` (stereo unspecified), the inhibition is 31.2% (inactive).
